Reference: the supplement of paper PMC11555231

B1: PADI4_3_H5A H5A (peptide)
chain: YRDHAYRHPKYCG
B2: PADI4_3_H5Q H5Q (peptide)
chain: YRDHQYRHPKYCG
B3: PADI4_3_H8G H8G (peptide)
chain: YRDHHYRGPKYCG
B4: PADI4_3_Y6Q Y6Q (peptide)
chain: YRDHHQRHPKYCG
B5: PADI4_3_Y6L Y6L (peptide)
chain: YRDHHLRHPKYCG
B6: PADI4_3_D3N D3N (peptide)
chain: YRNHHYRHPKYCG
B7: PADI4_3_K10Q K10Q (peptide)
chain: YRDHHYRHPQYCG
B8: PADI4_3_R2N R2N (peptide)
chain: YNDHHYRHPKYCG
B9: PADI4_3_R7I R7I (peptide)
chain: YRDHHYIHPKYCG
B10: PADI4_3_H8L H8L (peptide)
chain: YRDHHYRLPKYCG
B11: PADI4_3_H4G H4G (peptide)
chain: YRDGHYRHPKYCG
B12: PADI4_3_H8A H8A (peptide)
chain: YRDHHYRAPKYCG
B13: PADI4_3_K10N K10N (peptide)
chain: YRDHHYRHPNYCG
B14: PADI4_3_K10G K10G (peptide)
chain: YRDHHYRHPGYCG
B15: PADI4_3_H4I H4I (peptide)
chain: YRDIHYRHPKYCG
B16: PADI4_3_H5L H5L (peptide)
chain: YRDHLYRHPKYCG
B17: PADI4_3_Y11A Y11A (peptide)
chain: YRDHHYRHPKACG
B18: PADI4_3_D3G D3G (peptide)
chain: YRGHHYRHPKYCG
B19: PADI4_3_R2A R2A (peptide)
chain: YADHHYRHPKYCG
B20: PADI4_3_R7A R7A (peptide)
chain: YRDHHYAHPKYCG
B21: PADI4_3_P9Q P9Q (peptide)
chain: YRDHHYRHQKYCG
B22: PADI4_3_D3I D3I (peptide)
chain: YRIHHYRHPKYCG
B23: PADI4_3_R2L R2L (peptide)
chain: YLDHHYRHPKYCG
B24: PADI4_3_Y11Q Y11Q (peptide)
chain: YRDHHYRHPKQCG
B25: PADI4_3_P9G P9G (peptide)
chain: YRDHHYRHGKYCG
B26: PADI4_3_H4Q H4Q (peptide)
chain: YRDQHYRHPKYCG
B27: PADI4_3_H8Q H8Q (peptide)
chain: YRDHHYRQPKYCG
B28: PADI4_3_H8I H8I (peptide)
chain: YRDHHYRIPKYCG
B29: PADI4_3_D3A D3A (peptide)
chain: YRAHHYRHPKYCG
B30: PADI4_3_Y6G Y6G (peptide)
chain: YRDHHGRHPKYCG
B31: PADI4_3_Y6A Y6A (peptide)
chain: YRDHHARHPKYCG
B32: PADI4_3_Y11L Y11L (peptide)
chain: YRDHHYRHPKLCG
B33: PADI4_3_P9N P9N (peptide)
chain: YRDHHYRHNKYCG
B34: PADI4_3_H4N H4N (peptide)
chain: YRDNHYRHPKYCG
B35: PADI4_3_H5I H5I (peptide)
chain: YRDHIYRHPKYCG
B36: PADI4_3_R2G R2G (peptide)
chain: YGDHHYRHPKYCG
B37: PADI4_3_P9L P9L (peptide)
chain: YRDHHYRHLKYCG
B38: PADI4_3_D3Q D3Q (peptide)
chain: YRQHHYRHPKYCG
B39: PADI4_3_R7G R7G (peptide)
chain: YRDHHYGHPKYCG
B40: PADI4_3_H5N H5N (peptide)
chain: YRDHNYRHPKYCG
B41: PADI4_3_K10I K10I (peptide)
chain: YRDHHYRHPIYCG
B42: PADI4_3_D3L D3L (peptide)
chain: YRLHHYRHPKYCG
B43: PADI4_3_H8N H8N (peptide)
chain: YRDHHYRNPKYCG
B44: PADI4_3_R7N R7N (peptide)
chain: YRDHHYNHPKYCG
B45: PADI4_3_H4A H4A (peptide)
chain: YRDAHYRHPKYCG
B46: PADI4_3_R2I R2I (peptide)
chain: YIDHHYRHPKYCG
B47: PADI4_3_H5G H5G (peptide)
chain: YRDHGYRHPKYCG
B48: PADI4_3_R7Q R7Q (peptide)
chain: YRDHHYQHPKYCG
B49: PADI4_3_Y6N Y6N (peptide)
chain: YRDHHNRHPKYCG
B50: PADI4_3_Y6I Y6I (peptide)
chain: YRDHHIRHPKYCG
B51: PADI4_3_K10L K10L (peptide)
chain: YRDHHYRHPLYCG
B52: PADI4_3_K10A K10A (peptide)
chain: YRDHHYRHPAYCG
B53: PADI4_3_Y11N Y11N (peptide)
chain: YRDHHYRHPKNCG
B54: PADI4_3_R2Q R2Q (peptide)
chain: YQDHHYRHPKYCG
B55: PADI4_3_Y11I Y11I (peptide)
chain: YRDHHYRHPKICG
B56: PADI4_3_Y11G Y11G (peptide)
chain: YRDHHYRHPKGCG
B57: PADI4_3_R7L R7L (peptide)
chain: YRDHHYLHPKYCG
B58: PADI4_3_P9I P9I (peptide)
chain: YRDHHYRHIKYCG
B59: PADI4_3_P9A P9A (peptide)
chain: YRDHHYRHAKYCG

What follows are binders tested against PADI4, Q9UM07 (assay: log2 enrichment score relative to parent PADI4_3 peptide (binding to PADI4); higher = tighter binding than parent). Settings: CaCl2: 10 mM.
PADI4, Q9UM07, sequence (Q9UM07 whole entry): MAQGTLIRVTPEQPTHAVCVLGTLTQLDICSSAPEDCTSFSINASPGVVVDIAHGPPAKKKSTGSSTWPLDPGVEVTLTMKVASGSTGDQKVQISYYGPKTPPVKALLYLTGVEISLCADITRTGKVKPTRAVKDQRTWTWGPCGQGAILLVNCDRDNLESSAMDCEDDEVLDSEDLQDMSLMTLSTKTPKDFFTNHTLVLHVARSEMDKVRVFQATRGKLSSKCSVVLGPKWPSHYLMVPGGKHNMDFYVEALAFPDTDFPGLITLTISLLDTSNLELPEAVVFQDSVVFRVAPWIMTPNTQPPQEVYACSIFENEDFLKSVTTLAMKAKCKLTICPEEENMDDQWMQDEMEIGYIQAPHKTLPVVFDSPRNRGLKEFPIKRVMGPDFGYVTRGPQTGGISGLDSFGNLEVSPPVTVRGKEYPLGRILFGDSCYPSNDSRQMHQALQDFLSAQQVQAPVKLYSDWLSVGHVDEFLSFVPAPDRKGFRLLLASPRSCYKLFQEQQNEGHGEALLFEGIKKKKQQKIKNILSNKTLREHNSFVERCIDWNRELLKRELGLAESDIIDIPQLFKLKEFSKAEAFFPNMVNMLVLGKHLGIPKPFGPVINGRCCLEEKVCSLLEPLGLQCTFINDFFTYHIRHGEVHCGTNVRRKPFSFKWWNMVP
Experimental: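 Deep mutational scan of the cyclic peptide PADI4_3 (ClAc-D-Tyr1 initiator, thioether-cyclised to Cys12, C-terminal Gly plus HA tag, mRNA-displayed). Positions 2-11 were each randomised by NNK codons; Met was reprogrammed as N-methyl-alanine (MeA). One round of equilibrium panning against bead-immobilised human PADI4 (100 nM, 10 mM CaCl2, RT). Log2 enrichment (bound/input frequency) relative to the parent sequence (0 = parent), mean of three independent selections.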

Binder | log2 enrichment score
B1 | -2.12
B2 | -3.72
B3 | -3.99
B4 | -1.94
B5 | -1.7
B6 | -2.8
B7 | -1.09
B8 | -2.77
B9 | -1.67
B10 | -3.01
B11 | -3.75
B12 | -3.62
B13 | -1.77
B14 | -2.43
B15 | -2.05
B16 | -3.61
B17 | -4.24
B18 | -3.8
B19 | -2.77
B20 | 0.206

Binder | log2 enrichment score
B21 | -1.71
B22 | -4.17
B23 | -0.745
B24 | -4.43
B25 | -2.45
B26 | -0.57
B27 | -3.37
B28 | -3.37
B29 | -2.97
B30 | -1.54
B31 | -1.95
B32 | -3.94
B33 | -2.01
B34 | -2.71
B35 | -3.45
B36 | -3.89
B37 | -2.12
B38 | -3.32
B39 | -2.58
B40 | -3.38

Binder | log2 enrichment score
B41 | 2.81
B42 | -2.88
B43 | -2.87
B44 | 1.37
B45 | -1.88
B46 | -1.38
B47 | -3.73
B48 | -0.31
B49 | -2.28
B50 | -2.71
B51 | 0.693
B52 | -1.7
B53 | -3.81
B54 | -1.6
B55 | -3.77
B56 | -4.17
B57 | -2.09
B58 | -1.78
B59 | -1.66
